Experimental findings from PubChem BioAssay (Tox21) are described below.

A number with no mark means an inactive call. Where a call stands in place of a potency, no number is given. Active and inactive are the calls of the source. Calls follow the shape of the full dose curve.

In the assay the target is Gonadotropin-releasing hormone receptor (Homo sapiens) (UniProt P30968). The experiment in a line: Human gonadotropin-releasing hormone receptor (GnRHR) small molecule agonists, calcium flux assay in GnRHR-HEK293 cells (AID 1920063). Also: nearly all actives have a fitted effect of over 35% in size. The note with it: calcium flux fluorescence, agonist mode; series mostly up to 57.6 µM. The source says: National Center for Advancing Translational Sciences [NCATS]
Sequence of Gonadotropin-releasing hormone receptor (Homo sapiens) (P30968 whole entry, looked up): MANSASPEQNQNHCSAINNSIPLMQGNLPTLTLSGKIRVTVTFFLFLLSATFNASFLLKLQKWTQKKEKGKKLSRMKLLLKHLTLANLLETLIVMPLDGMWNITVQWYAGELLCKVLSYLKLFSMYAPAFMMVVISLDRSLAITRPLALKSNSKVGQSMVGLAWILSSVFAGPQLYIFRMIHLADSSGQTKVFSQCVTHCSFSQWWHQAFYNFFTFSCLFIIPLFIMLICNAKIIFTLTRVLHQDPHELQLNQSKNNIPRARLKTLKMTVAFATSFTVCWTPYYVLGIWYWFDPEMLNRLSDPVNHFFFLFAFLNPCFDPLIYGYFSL
Division of Preclinical Innovation [DPI]
U.S. Environmental Protection Agency [EPA]
National Institutes of Environmental Health Sciences [NIEHS]
National Toxicology Program [NTP]
U.S. Food and Drug Administration [FDA]
Gonadotropin-releasing hormone receptor (GnRHR) is a G-protein-coupled receptor (GPCR) and acts (through phospholipase C) to increase intracellular inositol trisphosphate and then release intracellular calcium stores. Cell-based GnRHR-Hek293 calcium influx assay is using HEK293 cells that have been genetically engineered to express the human GnRHR, which activity can be measured by calcium signaling. A compound/drug can activate (agonist) GnRHR that can be monitored by levels of intracellular calcium.
GnRHR-HEK293 cells developed by Codex Corp contain human GnRHR reporter gene, which was stably integrated into HEK 293 cells. The compound activation can be detected by fluorescence intensity via calcium flux assay. This cell line has been used to screen the Tox21 10K compound library to identify GnRHR agonists.
GnRHR-Hek293 cells were dispensed at 1500cells/4uL/well in 1536-well black wall/clear bottom plates using a multidrop dispenser. After the assay plates were incubated at a 37 C/5% CO2 incubator for 18 hours, 4 uL of Calcium Dye Solution was added to each well. The plates were incubated at 37 C for 1 hour. For agonist mode, 23 nL of compounds dissolved in DMSO, positive controls or DMSO only was transferred to the assay plate by a pin tool station. The fluorescence intensity in the plates was measured using FDSS 7000EX kinetic plate reader with a filter set of Ex/Em=480/540 for 3 min at 1 sec intervals. Each test compound was measured at 15 concentrations and in triplicates.
A general note: A change in cytosolic calcium serves as a functional read-out for many receptors and channels.
Turning to `N[C@@H](COP(=O)(O)O)C(=O)O`, the activity change is 0.11% [at 11.8 µM, active compounds read high].

Turning to `CN1C(=O)N(C)C(O)C1O` (stereo not given), the Potency entry was “inactive”.

For `CCC(C)(CCC(C)C)C(=O)[O][Sn]([CH3])([CH3])[O]C(=O)C(C)(CC)CCC(C)C` (stereo not given), the Potency result was “inactive”.

Consider `CN=C(N)NC(=O)Nc1c(C)cccc1C`, for which the Potency result is “inactive”.

As to `COc1ccc(CN(CCN(C)C)c2ncccn2)cc1`, the Potency entry was “inactive”.

On to `O=C(O)CCCCCCC(=O)O`, for which the Potency result is “inactive”.

`O[C@@H]1CO[C@H]2[C@@H]1OC[C@@H]2O`: the Potency result is “inactive”.

Take `Cc1ccc2c(c1[N+](=O)[O-])C(=O)c1ccccc1C2=O`: the Potency result is “inactive”.

With `CC(C(=O)O)c1ccc(C(=O)c2ccccc2)s1` (stereo not given), the Potency entry is “inactive”.

In the case of `COc1ccc2c(c1)C(=O)N(CCc1ccc(S(=O)(=O)NC(=O)NC3CCCCC3)cc1)C(=O)C2(C)C`, the Potency entry was “inactive”.

As to `NC(=O)Nc1ccc(Cl)c(Cl)c1`, the Potency result is “inactive”.

As to `CC(C)C[C@H](NC(=O)OCC1c2ccccc2-c2ccccc21)C(=O)O`, the Potency entry is “inactive”.

On to `CCN(CC)C(=O)Nc1ccc(OCC(O)CNC(C)(C)C)c(C(C)=O)c1` (stereo not given), for which the Potency result was “inactive”.

For the molecule `CCCCOCCOC(=O)c1cccnc1`, the Potency result is “inactive”.

In the case of `CCOc1cc(OCC)c(C(=O)CCC(=O)O)cc1OCC`, the Potency entry is “inactive”.

Take `CCCCCCCC/C=C\CCCCCCCC(=O)OC[C@@H](O)[C@H]1OC[C@H](O)[C@H]1O`: the Potency entry is “inactive”.

For `COC(=O)C1=C(C)NC(C)=C(C(=O)OC(C)(C)CN(C)CCC(c2ccccc2)c2ccccc2)C1c1cccc([N+](=O)[O-])c1` (stereo not given), the Potency result is “inactive”.

Consider `O=P(O)(O)Oc1ccccc1`, for which the Potency result was “inactive”.

As for `CC(C)NCCCC1(C(N)=O)c2ccccc2-c2ccccc21`, the Potency result is “inactive”.

Turning to `CC(=O)Nc1ccn(C2COC(COC(=O)c3ccccc3)O2)c(=O)n1` (stereo not given), the Potency entry was “inactive”.

As to `O=C(O)COCC(=O)O`, the Potency entry is “inactive”.

Consider `Nc1nc(CC(=O)O)cs1`, for which the Potency result is “inactive”.

With `O=C1[C@H]2CCCC[C@H]2C(=O)N1CCCCN1CCN(c2nsc3ccccc23)CC1`, the Potency entry was “inactive”.

Take `CCCCCCCCOc1ccccc1C(=O)Nc1ccc(C(=O)OCC[N+](C)(CC)CC)cc1`: the Potency result is “inactive”.

In the case of `Cc1cc(C(C)(C)C)c(O)c(C)c1Cn1c(=O)n(Cc2c(C)cc(C(C)(C)C)c(O)c2C)c(=O)n(Cc2c(C)cc(C(C)(C)C)c(O)c2C)c1=O`, the Potency entry was “inactive”.

Turning to `CCO`, the Potency entry is “inactive”.

As to `CCCCCCCCCCCCCCCCCCOCCO`, the activity change is 0.36% [at 11.8 µM, active compounds read high].

For the molecule `CN(C)C(=O)C1(N2CCCCC2)CCN(CC[C@@]2(c3ccc(Cl)c(Cl)c3)CN(C(=O)c3ccccc3)CCO2)CC1`, the Potency entry was “inactive”.

`NS(=O)(=O)c1cc2c(cc1C(F)(F)F)NCNS2(=O)=O`: the Potency entry is “inactive”.

As to `CCC(CC)(CC(=O)Nc1cccc(/C=C/c2nc(C3CCC3)cs2)c1)C(=O)O`, the Potency result was “inactive”.

Take `CCCCOC(=O)C(C)CC` (stereo not given): the Potency entry was “inactive”.

As for `COc1cc(-c2ccc(N=C=O)c(OC)c2)ccc1N=C=O`, the Potency result is “inactive”.

In the case of `CCOC(=O)C1=C(C)NC(C)=C(C(=O)OC)C1c1cccc(Cl)c1Cl` (stereo not given), the Potency result is “inactive”.

As to `CC(CO)(CO)C(=O)O`, the Potency entry was “inactive”.

As for `CN(C)[C@@H]1C(=O)C(C(=O)NCN2CCCC2)=C(O)[C@@]2(O)C(=O)C3=C(O)c4c(O)cccc4[C@@](C)(O)C3C[C@@H]12` (stereo not given in full), the Potency entry was “inactive”.

On to `CCOC(=O)CCC(=O)OCC`, for which the Potency result is “inactive”.

As to `CCCCCCCCCCOS(=O)(=O)O`, the Potency entry was “inactive”.

For the molecule `COc1ccc2sc(C(=O)Nc3nnn[nH]3)c(OC(C)C)c2c1`, the Potency entry is “inactive”.

Consider `COc1ccc(CCC(=O)c2c(O)cc(O[C@@H]3O[C@H](CO)[C@@H](O)[C@H](O)[C@H]3O[C@@H]3O[C@@H](C)[C@H](O)[C@@H](O)[C@H]3O)cc2O)cc1O`, for which the Potency result is “inactive”.

`O=C(O)Cc1ccc2c(c1)C(=O)c1ccccc1CO2`: the Potency result is “inactive”.
